Compound activity deposited in PubChem BioAssay by National Center for Advancing Translational Sciences (NCATS).
A selection: hits, their analogues and other compounds. The true share with any hit is near 2.4%.
GLS inhibitor – qHTS for Inhibitors of Glutaminase (GLS); Glutaminase kidney isoform, mitochondrial (Homo sapiens), O94925; GLS enzymatic activity, qHTS titration; Potency, µM (top dose mostly 45.5 µM), without a hit: at the top dose activity change, negative = inhibition, usual class: inhibitors; actives 0.21% (n = 410,000); further: potency means the concentration at half of the fitted maximal effect; on the % scale 0 is the no-effect control and ±100 the full control effect
Target sequence (O94925 whole entry, looked up, canonical isoform): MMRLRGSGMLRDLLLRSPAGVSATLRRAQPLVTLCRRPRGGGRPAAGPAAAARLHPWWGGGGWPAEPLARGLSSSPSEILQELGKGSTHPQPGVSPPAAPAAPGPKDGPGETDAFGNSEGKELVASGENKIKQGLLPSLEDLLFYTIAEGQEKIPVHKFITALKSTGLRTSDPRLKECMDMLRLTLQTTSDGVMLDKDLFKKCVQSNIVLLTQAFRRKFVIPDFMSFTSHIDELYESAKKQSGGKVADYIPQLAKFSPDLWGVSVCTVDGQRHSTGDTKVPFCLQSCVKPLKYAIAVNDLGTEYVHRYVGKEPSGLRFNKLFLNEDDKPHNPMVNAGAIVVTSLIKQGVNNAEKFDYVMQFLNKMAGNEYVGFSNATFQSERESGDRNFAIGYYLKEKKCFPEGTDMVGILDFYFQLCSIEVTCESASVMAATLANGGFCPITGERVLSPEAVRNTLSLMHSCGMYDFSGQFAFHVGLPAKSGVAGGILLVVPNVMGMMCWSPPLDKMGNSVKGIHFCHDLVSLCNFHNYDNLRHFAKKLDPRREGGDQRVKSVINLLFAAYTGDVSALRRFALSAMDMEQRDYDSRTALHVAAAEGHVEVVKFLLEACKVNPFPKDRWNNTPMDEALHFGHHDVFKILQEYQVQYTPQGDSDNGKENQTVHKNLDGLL
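hKGA in 45 mM KH2PO4 pH 8.2, 0.02% Tween-20 with pin-transferred compounds; 1 mM L-glutamine (stock) plus glutamate oxidase/HRP/Amplex Red coupling added. Fluorescence read initially and after 30 min at RT.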
APE1 inh – qHTS Assay for Inhibitors of the Human Apurinic/apyrimidinic Endonuclease 1 (APE1); actives 0.35% (n = 350,000); Potency, µM (series often up to 65.8 µM), for inactives: top-dose activity change, negative = inhibition, most hits filed as inhibitors; recombinant APE1, TAMRA/BHQ-2 abasic DNA cleavage fluorescence; AID 2517, 2012; DNA repair nuclease/redox regulator APEX1 (Homo sapiens), P27695;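 further: potency means the concentration at half of the fitted maximal effect; plate controls were vehicle for no effect and reference inhibitor for full effect; nearly all actives have a fitted effect of over 55% in size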
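APE1 at 0.75 nM final was preincubated with compound 15 min at room temperature, then 50 nM double-stranded THF abasic-site substrate (5'-TAMRA/3'-BHQ-2) was added. Fluorescence (ex 525/em 598 nm) was read kinetically; third-minus-first read gave activity.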
POLB inh – qHTS Assay for Inhibitors of DNA Polymerase Beta | Pol beta primer extension/strand displacement, fluorescence kinetic | Potency, µM (titrated, usually from 114 µM), inactives show at the top dose activity change, negative = inhibition, hits mostly inhibitors | P06746 | actives 1.3% (n = 340,000); further: potency means the concentration at half of the fitted maximal effect; on the % scale 0 is the no-effect control and ±100 the full control effect
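Preincubation: enzyme (10 nM) with compound, 15 min, RT. Reaction: substrate added to 50 nM final. Reads: 0 and 10 min. Analysis: normalized, Hill fit.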
Pol iota inh – qHTS for Inhibitors of Polymerase Iota. Pol iota fluorescent replication assay, 10 min. AID 588590, 2011. Potency, µM (top dose mostly 115 µM), without a hit: top-dose activity, negative = inhibition, hits mostly inhibitors. actives 1% (n = 390,000); further: potency means the concentration at half of the fitted maximal effect
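Pol iota at 10 nM preincubated 15 min with compounds at room temperature; reaction started with fluorescent substrate, 50 nM final. Fluorescence read kinetically at 0 and 10 min; buffer-only wells as negative control.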
Pol kappa inh-1 – qHTS for Inhibitors of Polymerase Kappa; AID 588579, 2011; Potency, µM (titrated, usually from 107 µM), for the others: top-dose activity, negative = inhibition, most hits filed as inhibitors; purified Pol kappa, fluorescent DNA synthesis assay, 10 min; actives 0.53% (n = 400,000); DNA polymerase kappa (Homo sapiens), Q9UBT6; further: potency means the concentration at half of the fitted maximal effect; on the % scale 0 is the no-effect control and ±100 the full control effect
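Fluorescent qHTS in 1536-well format: enzyme (10 nM) and compound sat 15 min at room temperature before 50 nM substrate (final) was added. Signal taken at 0 and 10 min; no-enzyme buffer wells were negative controls.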
Pol eta inh-1 – qHTS for Inhibitors of Polymerase Eta; recombinant Pol eta, fluorescent DNA replication assay; Potency, µM (highest dose often 114 µM), without a hit: top-dose activity change, negative = inhibition, most hits filed as inhibitors; actives 1.2% (n = 390,000); further: potency means the concentration at half of the fitted maximal effect; on the % scale 0 is the no-effect control and ±100 the full control effect
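Fluorescent replication assay: 50 nM final substrate added after a 15 min room-temperature compound preincubation with 10 nM enzyme. Signal taken at 0 min and again at 10 min.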
PGK validate – qHTS for inhibitors of Phosphogylcerate Kinase: Hit Validation Screen | shares compounds with Pol kappa inh-1 | TbPGK coupled GAPDH assay, Kinase-Glo luminescence | Potency, µM (titrated, usually from 57.5 µM), for inactives: top-dose activity change, negative = inhibition, hits mostly inhibitors | actives 79% (n = 500); further: potency means the concentration at half of the fitted maximal effect; on the % scale 0 is the no-effect control and ±100 the full control effect; nearly all actives have a fitted effect of over 65% in size
Pol iota confirm – qHTS for Inhibitors of Polymerase Iota: Confirmatory Assay for Cherry-picked Compounds | actives 77% (n = 1,500) | Pol iota primer extension, TAMRA/BHQ fluorescence | Potency, µM, usual class: inhibitors | shares compounds with Pol kappa inh-1 | AID 720496, 2013; further: potency means the concentration at half of the fitted maximal effect
GALK inh confirm – Confirmation Assay for Inhibitors of Human Galactokinase (GALK); shares compounds with Pol eta inh-1; purified GALK, Kinase-Glo ATP depletion luminescence; Potency, µM (top dose mostly 115 µM), for the others: at the top dose activity, negative = inhibition, hits mostly inhibitors; actives 70% (n = 150)
Redox cycling – Confirmatory Assay for Inhibitors of Human Galactokinase (GALK): Phenol-HRP redox assay counterscreen. shares compounds with Pol eta inh-1. Phenol red-HRP H2O2 redox cycling, absorbance 600 nm. Potency, µM (highest dose often 115 µM), for the others: at the top dose activity change, negative = H2O2 signal, actives largely listed as inhibitors. actives 40% (n = 150). AID 2035, 2009
HEK293 viability – Secondary Assay for Inhibitors of Human Galactokinase (GALK): HEK-293 Cell Viability Assay. shares compounds with Pol eta inh-1. HEK-293 viability, ATP luminescence (CellTiter-Glo), 24/48 h. Potency, µM (titrated, usually from 46.1 µM), for the others: top-dose activity change, negative = cytotoxicity, hits mostly inhibitors. actives 10% (n = 170). AID 2547, 2010; further: potency means the concentration at half of the fitted maximal effect; on the % scale 0 is the no-effect control and ±100 the full control effect
Pol kappa inh-2 – qHTS for Inhibitors of Polymerase Kappa: Confirmatory Assay for Cherry-picked Compounds; Potency, µM, hits mostly inhibitors; shares compounds with Pol eta inh-1; actives 76% (n = 920); purified Pol-kappa, fluorescent strand-displacement substrate; further: potency means the concentration at half of the fitted maximal effect
Pol eta inh-2 – qHTS for Inhibitors of Polymerase Eta: Confirmatory Assay for Cherry-picked Compounds | shares compounds with Pol eta inh-1 | Pol eta primer extension, TAMRA/BHQ fluorescence, 10 min | Potency, µM, hits mostly inhibitors | actives 64% (n = 2,600); further: potency means the concentration at half of the fitted maximal effect
* hit, by the source's call; ? = inconclusive; · = not tested or not shown; [ ] = another dose, or the depositor's remark. The call rests on the fitted dose curve; in most records, active means well fitted curve in the direction sought with a large enough effect; inconclusive means small, poorly fitted or top-dose-only effect, or another doubt; inactive means no such curve, though single readings can be large; an effect the other way counts as inactive or inconclusive.

SMILES | GLS inhibitor | APE1 inh | POLB inh | Pol iota inh | Pol kappa inh-1 | Pol eta inh-1 | Pol iota confirm | Pol eta inh-2 | others
Cn1cnc(S(=O)(=O)Nc2ccccc2N2CCOCC2)c1 | -18.3% | 4.1% | 27.4% | 105.9% | -4.4% | 3.9% | · | ·
O=C(CSc1nc(-c2ccco2)nc2cc(=O)[nH]n12)Nc1ccccc1Cl | 2.3% | · | -31.8% | ? | -25.2% | -0.4% | · | ·
Cc1ccc(CN2C(=O)N/C(=C\c3cccn3-c3cccc(C(=O)O)c3)C2=O)cc1 | 1.6% | 15.9% | 8.91µM* | 14.1µM* | 50.1µM* | 8.91µM* | 21.2* | 26.9*
N#Cc1c(-c2ccco2)cc(-c2ccccc2)[nH]c1=O | -15.9% | 31.6µM* | ? | 10µM* | ? | -16.9% | 42.3* | 26.9* | Pol kappa inh-2=11.9*
Cc1ccc(CNC(=O)c2cc(S(=O)(=O)N3CCCC3)cn2C)cc1 | -7.9% | 22.6% | 4.8% | 18.4% | 8.5% | -18.8% | · | ·
O=C(CCc1ccccc1)Nc1ccc(S(=O)(=O)N2CCCC2)cc1 | 2.1% | 7.2% | 4.0% | 33.8% | -0.8% | -18.9% | · | ·
NC(=O)Cc1ccc(C(=O)CSc2nnc(-c3ccncc3)n2C2CC2)s1 | 1.5% | -41.1% | · | 14.1µM* | 79.4µM* | 12.6µM* | ? | 75.7*
O=C1C=C(O)CC(c2ccco2)C1 (stereo unspecified) | ? | 3.16µM* | 6.31µM* | 4.47µM* | ? | 3.16µM* | 75.2* | 30.1* | Pol kappa inh-2=16.8*
CCOc1ccc2nc(N3C(=O)/C(=C/c4ccccc4)NC3=S)sc2c1 | 2.9% | 0.6% | 0.0%[57.1 µM] | -16.5% | -2.1% | ? | · | ·
O=C1C=C(Nc2ccccc2C(=O)O)c2ccccc2C1=O | 36.0% | 2.1% | ? | 17.8µM* | -18.4% | 28.2µM* | 67* | 37.9*
O=C(COC(=O)c1ccc(F)cc1Cl)Nc1cccc(S(=O)(=O)N2CCOCC2)c1 | 6.2% | -11.1% | · | -15.0% | -4.9% | -13.5% | · | ·
CCC(COC)Oc1cc(NCc2ccccc2)c2ncn(C(C)C)c2c1 (stereo unspecified) | 4.1% | -7.1% | · | 3.16µM* | 4.8% | 79.4µM* | 47.4* | 75.7*
CC(OC(=O)/C(C#N)=C/c1ccc(N(C)C)cc1)C(=O)N(C)c1ccccc1 (stereo unspecified) | 17.2% | 23.8µM* | · | 50.1µM* | 79.4µM* | 79.4µM* | 23.8* | 33.8*
COC(=O)\C(C(C)=O)=C(/C=C/C=C/C=C/N(C)C)N(C)C | 11.2µM* | 7.94µM* | 10µM* | 3.98µM* | 22.4µM* | 2.82µM* | 15* | 6.01* | PGK validate=4.11µM*;Pol kappa inh-2=5.32*
COC1=CC(=O)c2c(ccc3ncnc(N)c23)C1=O | -2.5% | · | · | 3.98µM* | -5.5% | 4.47µM* | 4.23* | 8.49*
Cc1ccc(C(=O)NCC(=O)NCc2cc(=O)n(C)c(=O)n2C)cc1C | 3.3% | 15.5% | 20.3% | 0.5% | -3.8% | -5.1% | · | ·
O=C1C2CC=C(Cl)CC2C(=O)N1CCC[n+]1cccc2ccccc21 (stereo unspecified) | -1.1% | -8.5% | 8.5% | -10.5% | -2.3% | -11.7% | · | ·
CCCCc1c(C(=O)O)cc(OC)cc1C(=O)O | 4.0% | 1.8% | 3.9% | -11.7% | -10.1% | -1.7% | · | ·
O=C(O)c1cccc(-c2ccc(/C=C3/SC(=Nc4ccccc4)N(Cc4cccnc4)C3=O)o2)c1 | 128.9% | 7.52µM* | ? | ? | ? | 7.08µM* | 37.7* | 42.6* | PGK validate=6.51µM*;Pol kappa inh-2=21.2*
O=C(O)C1CC1C(=O)N1CCN(c2ccc(Cl)c(Cl)c2)CC1 (stereo unspecified) | 12.0% | -6.5% | 8.7% | 1.4% | -13.3% | -9.8% | · | ·
O=C1C(Cl)=C(NC(=O)c2ccccc2)C(=O)C(Cl)=C1NC(=O)c1ccccc1 | ? | 18.6% | -11.7% | 1.58µM* | -11.9% | -10.4% | 23.8* | 84.9*
CC(=O)c1sc(-c2cccc(Cl)c2)nc1C | 0.5% | 19.5% | -0.2% | -13.8% | 3.8% | 4.4% | · | ·
